Measurements as given in PubChem BioAssay AID1239 (SRMLSC, 2008).
About 3,100 (1.6%) of roughly 190,000 compounds were called active. This is one part of a sample in which actives are shown more often than they occur. Values without a mark were called inactive. Cut-off read from the data, not from the text of the source: active = fold change above about 3.3; inconclusive = no clear call, values can overlap the other calls; inactive = below that.

Test: activators of NF-kB expression in neurons, primary screen, cell-based, HTS (AID 1239)
Settings: human neuronal cells, NF-kB reporter expression; at 12.5 µM; hits give high values

Row | SMILES | fold change
1 | CC(=O)c1ccccc1NC(=O)CC1(CC(=O)O)CCCCC1 | 1.2
2 | O=C(/C=C/c1ccc(Cl)cc1)Nc1ccc(Br)cn1 | 1.07
3 | COc1ccc(C)cc1NC(=O)CSc1ccc(Cl)cc1 | 1.29
4 | CN(NC(=O)c1ccccc1F)c1nc(C(F)(F)F)nc2ccccc12 | 1.67
5 | COc1ccc(CCNC(=O)CC2SC(=Nc3cc(C)cc(C)c3)NC2=O)cc1OC (stereo not drawn) | 0.95
6 | O=C1C2C3C=CC(C3)C2C(=O)N1c1ccc(-c2nc3ccccc3c(=O)o2)cc1 (stereo not drawn) | 1.08
7 | COc1ccc(-n2c(C)cc(C(=O)CSc3nnc(-c4cccs4)o3)c2C)cc1 | 0.93
8 | Cc1cc(Cl)ccc1OCCCC(=O)NCc1ccccn1 | 1.09
9 | COc1ccc(-c2csc(Nc3ccc(O)cc3)n2)cc1 | 8.49 (active)
10 | CC1(C)C2CC=C(/C=N/NC(=O)C3CC3)C1C2 (stereo not drawn) | 1.13
11 | C/C(=N\Nc1ncc(Cl)cc1Cl)c1cccs1 | 4.91 (active)
12 | O=C(NCCCn1ccnc1)c1cc(-c2ccccc2)on1 | 8.21 (active)
13 | O=C(Cc1nn[nH]n1)NCCC1=CCCCC1 | 1.18
14 | CC(=O)c1sc(NC(=O)c2cccc3ccccc23)nc1C | 0.7
15 | S=C(Nc1cccc(Cl)c1)Nc1ccc2cn[nH]c2c1 | 1.36
16 | COc1cc(NC(=S)N2CCCC(C)C2)cc(OC)c1OC (stereo not drawn) | 1.11
17 | O=C(O)c1ccc(NC(=O)c2cccs2)cc1 | 1.13
18 | CCOc1ccc2nc(NCCNC(=O)C(C)(C)C)c(C)cc2c1 | 1.12
19 | CC(=O)Nc1ccc(-c2csc(NC(=O)Nc3ccccc3)n2)cc1 | 1.32
20 | CSc1ccc(/C=N/NC(=O)c2cccc(Cl)c2)cc1 | 3.71 (active)
21 | O=C(Nc1nc2ccc(S(=O)(=O)N3CCCC3)cc2s1)C1CCCO1 (stereo not drawn) | 0.92
22 | Clc1ccc(-c2csc(-c3ccncc3)n2)cc1 | 1.8
23 | Cc1c(NC(=O)Nc2ccccc2)cccc1[N+](=O)[O-] | 1.43
24 | O=C(Nc1cccc([N+](=O)[O-])c1)c1ccc2c(c1)OCO2 | 1.37
25 | C/C(=N\Nc1nc(Nc2ccccc2)nc(N2CCOCC2)n1)c1cccs1 | 0.45
26 | COc1cc(/C=N/O)ccc1OCc1ccc([N+](=O)[O-])cc1 | 6.35 (active)
27 | COC(=O)c1sccc1NC(=O)c1csc2c1CCCC2 | 1.41
28 | C/C(=N\Nc1nc2ccccc2[nH]1)c1cccs1 | 5.42 (active)
